The list is not random: actives were taken first. Their share in the collection is about 1.3%.
BRCA1 expr up: activators of BRCA1 expression. 380,000 compounds, 1.1% hits. Potency, µM (doses to about 46.1 µM), for inactives: at the top dose activation, usual class: activators. MCF7-BRCA1-FFLuc reporter, luminescence, 48 h; response scale: scaled: vehicle 0%, 10 µM genistein 100%; further: potency means the concentration at half of the fitted maximal effect; nearly all actives have a fitted effect of over 80% in size
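Activators of BRCA1 expression were detected as increased firefly luciferase luminescence in engineered MCF7 cells after 48 h compound incubation. Signals were scaled to genistein 10 microM as full activation.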
TCR act: T cell receptor activation; primary human leukocytes, anti-CD3, IL-2 HTRF, 48 h; Potency, µM (titrated, usually from 9.22 µM), inactives show top-dose activation of IL-2 secretion, usual class: activators; 330,000 tested, under 10 active; AID 504894; further: % of control where 0% means no effect
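1) Mix primary human leukocytes, a-CD3 beads and compound. 2) Incubate 48 hr. 3) Add HTRF IL-2 reagents (a-IL-2-K, a-IL-2-d2).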
IL-2 act: IL-2 activation. IL-2 activation reporter assay, cell-based qHTS; stimulated with anti-CD3/CD4/CD28 beads; in transgenic mouse T cells. activation, % (series mostly up to about 46 µM). 360,000 compounds, 0.065% hits; in the data active means activation above about 50%; inconclusive means mostly about 30% to 49%; further: 0% is about no effect
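Unstimulated transgenic mouse T cells, 750 per well, received compound and, after 60 minutes, anti-CD3/anti-CD4 bead plus anti-CD28 stimulation. EGFP and DsRed were quantified after 18 hours.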
Mito fusion act: mitochondrial division inhibition or fusion activation; Potency, µM (titrated, usually from 46.1 µM), for inactives: top-dose growth rescue (activation), actives largely listed as activators; 320,000 compounds, 0.23% hits; S. cerevisiae fusion-defective mutant growth rescue, CellTiterGlo 48 h; further: potency means the concentration at half of the fitted maximal effect; % of control where 0% means no effect; nearly all actives have a fitted effect of over 45% in size
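Luminescent cell viability in 1536-well qHTS format served as the measure of rescued growth in ts fusion-mutant S. cerevisiae cultured on non-fermentable YPEG for 48 hours at 37C.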
p53 reactivation: mutant p53 re-activation in reporter cells; H1299 p53-A138V BP100-luciferase reporter, luminescence, 24 h; Potency, µM (series often up to 92.2 µM), without a hit: top-dose activity change, positive = activation, most hits filed as activators; 320,000 compounds, 0.063% hits; AID 504706; further: potency means the concentration at half of the fitted maximal effect; % of control where 0% means no effect; nearly all actives have a fitted effect of over 45% in size
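p53-null H1299 cells stably carrying temperature-sensitive p53-A138V and a BP100-luciferase reporter were pinned with compounds (4-point, 1:5 series) and held 24 hrs at 37 deg C. Luminescence was read 10 min after detection reagent.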
Numbers without * were called inactive; ? = inconclusive; nt = not tested or not shown; [ ] = another dose, or the depositor's remark. Unless noted, the call rests on the fitted dose curve; in most records, active means well fitted curve in the direction sought with a large enough effect; inconclusive means small, poorly fitted or top-dose-only effect, or another doubt; inactive means no such curve, though single readings can be large; an effect the other way counts as inactive or inconclusive.

SMILES | BRCA1 expr up | TCR act | IL-2 act | Mito fusion act | p53 reactivation
CC(=O)Nc1ccc(NC(=O)COc2ccc(Br)cc2C)cc1 | -11.2% | 0.9%[46.1 µM] | -4.5 | 8.0% | 0.5%
CC(=O)c1cccc(NC(=O)N2CCc3ccccc3C2)c1 | 8.91µM* | 1.0% | 0.1 | -11.0% | 16.7%
COc1ccc(/C=C/c2nnc(NC(=O)COc3ccccc3)s2)cc1 | ? | 0.9% | 5.6 | -4.9% | 19.5%
Cc1nc(Nc2nc(CSc3nc4ccccc4[nH]3)cc(=O)[nH]2)nc2ccccc12 | -96.3% | -8.6%[46.1 µM] | -6.1 | -1.7% | ?
O=C(O)c1ccc(Nc2ccc(Cl)c(Cl)c2)c([N+](=O)[O-])c1 | -2.6% | -1.4% | -2.6 | 14.1µM* | -2.1%
COc1cc([C@@H]2c3cc4c(cc3[C@H](O)[C@H]3COC(=O)[C@@H]23)OCO4)cc(OC)c1OC | -51.2% | nt | nt | nt | nt
O=C(NC1CC1)c1ccc(-c2cnc3cccnn23)cc1 | 7.94µM* | nt | -0.5 | nt | nt
CN(Cc1ccccc1)/[N+]([O-])=N/Oc1ccc([N+](=O)[O-])cc1[N+](=O)[O-] | -46.8% | nt | nt | nt | nt
Cc1ccsc1/C=N/NC(=O)c1ccc(-n2cccc2)cc1 | 11.2µM* | -1.0% | 2.7 | 1.5% | 2.3%
O=C(c1ccc(CSc2ccc(Cl)cc2)cc1)N1CCOCC1 | 62.6% | -2.5% | -0.1 | 19.9% | -3.4%
CCC(C)NC(=O)c1cc2cc3ccc(OC)cc3nc2o1 (stereo not given) | 11.2µM* | 5.1% | -2.5 | -2.3% | ?
CCOc1ccc(NC(=O)/C(C#N)=C\c2ccc(N3CCCC3)c(C)c2)cc1 | -37.6% | 13.1% | 174.0* | nt | nt
Cc1ccc2nc(=O)c(NNc3ccccc3)cnc2c1 | 87.4% | 2.5% | -2.2 | 16.9% | 13.6%
CCOc1ccc(-c2nn(-c3ccccc3)cc2C2NC(=O)NC(C)=C2C(=O)OC(C)C)cc1 (stereo not given) | -36.0% | nt | nt | nt | nt
C=C(C)C1CC=C(C)/C(=N/NC(=O)c2cccs2)C1 (stereo not given) | 10µM* | 1.5%[46.1 µM] | -0.5 | 3.9% | ?
CCOC(=O)c1c(NC(=O)C2C3C=CC(CC3)C2C(=O)O)sc(C)c1CC (stereo not given) | -3.9% | -2.7%[46.1 µM] | 0.7 | 7.08µM* | -5.0%
CCCC(c1nnnn1C(C)(C)C)N1CCN(c2ccccc2)CC1 (stereo not given) | -21.8% | 0.5% | -1.7 | 10µM* | -0.3%
Cc1ccc2oc(C(=O)N(C)Cc3ccc(C)o3)c(C)c2c1 | 47.6% | -7.9% | -4.4 | 1.9% | ?
CC(=O)Nc1cc(O)c2nonc2c1O | -61.1% | nt | nt | nt | nt
CN(c1ccccc1)S(=O)(=O)c1ccc(NC(=O)c2ccc(F)cc2)cc1 | 0.0% | -84.4% | 0.2 | nt | nt
O=C(COc1ccc(Br)cc1)c1ccc2c(c1)CCCC2 | 18.7% | -6.9% | -0.3 | 0.3% | -0.7%
O=C(CN1CCN(CCN2C(=O)c3cccc4cccc(c34)C2=O)CC1)c1ccc(F)cc1 | 15.7% | -4.3% | -2.3 | -7.0% | -4.1%
O=C(COc1ccc(Cl)cc1Cl)NNC(=S)NCc1ccco1 | 62.8% | -1.3% | 1.0 | 11.2% | 3.2%
Cc1cccc(Nc2nc(-c3ccc4c(c3)OCCO4)cs2)c1 | ? | 1.5% | 0.2 | -0.2% | ?
O=C(Nc1ccccc1)OCc1cc(-c2ccccc2Cl)on1 | 8.91µM* | -2.5% | 0.2 | -1.9% | ?
SMILES | BRCA1 expr up | TCR act | IL-2 act | Mito fusion act | p53 reactivation
COC(=O)c1sc(NC(=O)c2oc3ccccc3c2C)nc1C | 7.08µM* | 2.4% | 1.2 | 0.4% | 23.9%
CCC(=O)Nc1ccc(C2C(=O)c3ccccc3C2=O)cc1 | 66.8% | -0.4% | -0.1 | -29.6% | ?
C/C(=N\NC(=O)c1cc2ccccc2cc1O)c1cccs1 | 1.6% | -6.3% | 1.1 | 5.3% | ?
COc1ccc2nc(Nc3nc(CSc4nc5ccccc5[nH]4)cc(=O)[nH]3)nc(C)c2c1 | -74.9% | -2.5%[46.1 µM] | -0.1 | -3.6% | 39.8µM*
Nc1ccc2oc(=O)c3ccccc3c2c1 | 11.2µM* | 0.6% | -0.9 | -9.4% | 3.8%
Clc1ccccc1CSc1nncn1NC/C=C/c1ccccc1 | -0.4% | 3.3%[46.1 µM] | -0.3 | 22.4µM* | -29.7%
COc1cc(C2Nc3ccccc3C(=O)N2Cc2ccco2)cc(OC)c1OC (stereo not given) | -11.5% | nt | nt | nt | nt
CC(C)Sc1nnc2c3ccccc3n(C)c2n1 | 0.0% | nt | nt | nt | nt
CC(C(=O)NCCCc1ccccc1)n1cccc1C(=O)c1ccccc1 (stereo not given) | 0.5% | -7.1% | 1.4 | 22.4µM* | -2.2%
O=C(Nc1ccc2oc(=O)ccc2c1)c1cc2ccccc2o1 | 2.51µM* | -4.1%[46.1 µM] | 0.2 | 6.8% | ?
COc1ccc(CCn2c3c(c(=O)[nH]c2=S)CN(C)CN3)cc1OC | 10.8% | nt | nt | nt | nt
CC(C)(C)c1ccc2c(c1)OC(C(=O)N/N=C\c1ccccn1)CO2 (stereo not given) | -0.8% | 11.5%[46.1 µM] | -3.9 | 15.8µM* | 2.3%

Assay outcomes as filed in PubChem BioAssay.
